Laboratory results reported in the supplement of paper PMC10849652.
The full data set covers some 7,900 targets. This sample favours those with a hit. About 0.6% of all pairs of compound and target were hits.

How the values were obtained:
Assay in all cases: log2 fold change, soluble protein after heating vs DMSO (PISA); higher = thermal stabilisation; K562 cells, 10 uM, 30 min; active = over 0.2 and 3.5 SD of the protein, either way, in both replicates (recomputed)
[1] = compound: CS(=O)(=O)c1ccc(-c2cnc(N)c(C(=O)Nc3ccccc3)n2)cc1
Outline: (§1)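 K562 cells at 2×10^6 cells/mL were treated for 30 min with 10 μM compound, and aliquots were heated for 3 min over 48°C-58°C before pooling. Extraction used PBS with 0.5% NP-40 at 4°C, and soluble protein was the supernatant after 21,000xg for 90 min, measured by TMTpro 16plex LC-MS/MS with channel sums equalised. Thermal stability values, relative to control samples and from duplicates, are log2 fold changes.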

crizotinib = compound: C[C@@H](Oc1cc(-c2cnn(C3CCNCC3)c2)cnc1N)c1c(Cl)ccc(F)c1Cl [crizotinib]
Outline: as §1

[2] = compound: C[C@@H]1COCCN1C2=NC(=NC(=C2)C3(CC3)S(=O)(=O)C)C4=C5C=CNC5=CC=C4
Outline: as §1

[3] = compound: C[C@H](C1=CC=C(C=C1)C(=O)NC2=C3C=CNC3=NC=C2)N
Outline: as §1

duvelisib = compound: C[C@H](Nc1ncnc2nc[nH]c12)c1cc2cccc(Cl)c2c(=O)n1-c1ccccc1 [duvelisib]
Outline: as §1

gandotinib = compound: Cc1cc(Nc2cc(CN3CCOCC3)c3nc(C)c(Cc4ccc(Cl)cc4F)n3n2)n[nH]1 [gandotinib]
Outline: as §1

tozasertib = compound: Cc1cc(Nc2cc(N3CCN(C)CC3)nc(Sc3ccc(NC(=O)C4CC4)cc3)n2)n[nH]1 [tozasertib]
Outline: as §1

[4] = compound: Cc1cc(SCc2sc(-c3ccc(C(F)(F)F)cc3)nc2C)ccc1OCC(=O)O
Outline: as §1

doramapimod = compound: Cc1ccc(-n2nc(C(C)(C)C)cc2NC(=O)Nc2ccc(OCCN3CCOCC3)c3ccccc23)cc1 [doramapimod]
Outline: as §1

ispinesib = compound: Cc1ccc(C(=O)N(CCCN)[C@@H](c2nc3cc(Cl)ccc3c(=O)n2Cc2ccccc2)C(C)C)cc1 [ispinesib]
Outline: as §1

Measured: log2 fold change

ATP7B (UniProt P35670)
UniProt P35670, sequence (P35670 whole entry, looked up): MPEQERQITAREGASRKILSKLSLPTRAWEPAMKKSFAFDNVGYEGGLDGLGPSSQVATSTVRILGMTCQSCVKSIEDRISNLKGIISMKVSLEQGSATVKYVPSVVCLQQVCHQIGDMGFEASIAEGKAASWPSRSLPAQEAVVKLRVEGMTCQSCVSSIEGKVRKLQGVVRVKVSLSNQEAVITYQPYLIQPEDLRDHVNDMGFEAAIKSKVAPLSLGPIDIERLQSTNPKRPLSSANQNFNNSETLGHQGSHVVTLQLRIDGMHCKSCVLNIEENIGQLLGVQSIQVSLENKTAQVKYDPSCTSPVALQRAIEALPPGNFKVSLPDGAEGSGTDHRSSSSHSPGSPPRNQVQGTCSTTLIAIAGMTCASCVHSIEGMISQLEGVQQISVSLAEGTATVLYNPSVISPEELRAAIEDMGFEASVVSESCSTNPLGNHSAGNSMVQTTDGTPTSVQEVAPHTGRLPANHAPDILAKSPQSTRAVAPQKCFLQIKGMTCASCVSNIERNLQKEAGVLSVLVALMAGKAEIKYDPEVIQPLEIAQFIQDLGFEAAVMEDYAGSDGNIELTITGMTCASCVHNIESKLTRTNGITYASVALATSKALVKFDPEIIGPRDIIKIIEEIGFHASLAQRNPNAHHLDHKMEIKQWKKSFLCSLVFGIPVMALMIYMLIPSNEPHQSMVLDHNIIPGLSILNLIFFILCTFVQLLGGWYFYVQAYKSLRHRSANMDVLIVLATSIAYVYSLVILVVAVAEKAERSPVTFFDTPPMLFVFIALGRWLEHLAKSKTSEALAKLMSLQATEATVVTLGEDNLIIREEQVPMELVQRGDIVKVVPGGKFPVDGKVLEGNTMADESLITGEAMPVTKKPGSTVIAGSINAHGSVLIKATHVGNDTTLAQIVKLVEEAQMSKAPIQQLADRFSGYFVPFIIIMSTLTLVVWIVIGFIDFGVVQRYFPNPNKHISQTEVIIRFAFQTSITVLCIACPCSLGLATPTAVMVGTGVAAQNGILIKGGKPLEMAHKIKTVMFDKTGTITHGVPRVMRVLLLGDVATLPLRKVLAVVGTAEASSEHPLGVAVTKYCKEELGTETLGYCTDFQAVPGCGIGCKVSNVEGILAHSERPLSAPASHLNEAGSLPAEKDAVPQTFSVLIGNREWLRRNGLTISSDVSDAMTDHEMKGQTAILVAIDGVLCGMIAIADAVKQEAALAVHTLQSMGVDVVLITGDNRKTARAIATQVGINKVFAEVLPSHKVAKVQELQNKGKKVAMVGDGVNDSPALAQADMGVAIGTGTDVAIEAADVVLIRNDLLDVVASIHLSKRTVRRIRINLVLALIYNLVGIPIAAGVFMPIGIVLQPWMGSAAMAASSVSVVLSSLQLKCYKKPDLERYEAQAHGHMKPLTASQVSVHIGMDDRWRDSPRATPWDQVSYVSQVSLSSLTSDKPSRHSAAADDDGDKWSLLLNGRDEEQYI
inactive: [1] -0.009 | crizotinib -0.005 | [2] 0.03 | [3] 0.065 | duvelisib 0.092 | gandotinib -0.141 | tozasertib 0.033 | [4] -0.014 | doramapimod 0.137 | ispinesib -0.015

AP2A2 isoform 2 (UniProt O94973)
inactive: [1] 0.022 | crizotinib -0.076 | [2] -0.033 | [3] -0.186 | duvelisib 0.009 | gandotinib -0.057 | tozasertib -0.091 | [4] -0.021 | doramapimod 0.03 | ispinesib 0.024

ARF4 (UniProt P18085)
active: ispinesib 0.254
inactive: [1] 0.057 | crizotinib 0.081 | [2] 0.122 | [3] -0.018 | duvelisib 0.081 | gandotinib -0.074 | tozasertib -0.021 | [4] 0.017 | doramapimod -0.034

AP2A1 (UniProt O95782)
active: [3] -0.237
inactive: [1] -0.011 | crizotinib -0.127 | [2] -0.006 | duvelisib -0.015 | gandotinib 0.01 | tozasertib -0.126 | [4] 0.02 | doramapimod 0.039 | ispinesib 0.081

AKT1 (UniProt P31749)
UniProt P31749, sequence (P31749 whole entry, looked up): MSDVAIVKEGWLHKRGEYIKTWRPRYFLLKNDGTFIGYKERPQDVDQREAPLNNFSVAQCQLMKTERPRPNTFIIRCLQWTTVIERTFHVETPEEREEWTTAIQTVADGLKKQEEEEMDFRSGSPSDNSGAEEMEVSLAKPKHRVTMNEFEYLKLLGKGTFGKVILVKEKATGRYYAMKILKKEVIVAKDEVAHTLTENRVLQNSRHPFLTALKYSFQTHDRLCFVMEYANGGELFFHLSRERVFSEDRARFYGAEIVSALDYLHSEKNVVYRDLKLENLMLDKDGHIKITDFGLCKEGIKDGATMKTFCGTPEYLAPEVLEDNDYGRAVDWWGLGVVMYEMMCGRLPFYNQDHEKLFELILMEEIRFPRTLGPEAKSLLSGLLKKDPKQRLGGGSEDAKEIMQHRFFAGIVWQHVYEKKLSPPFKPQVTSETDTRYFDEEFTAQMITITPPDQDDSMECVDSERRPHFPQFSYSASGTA
inactive: [1] -0.013 | crizotinib -0.104 | [2] -0.188 | [3] 0.135 | duvelisib -0.062 | gandotinib -0.144 | tozasertib 0.032 | [4] 0.298 | doramapimod -0.005 | ispinesib -0.03

ADD3 (UniProt Q9UEY8)
inactive: [1] 0 | crizotinib 0.023 | [2] 0.018 | [3] -0.079 | duvelisib 0.023 | gandotinib -0.029 | tozasertib -0.053 | [4] -0.059 | doramapimod 0.016 | ispinesib 0.061

ABHD16A (UniProt O95870)
inactive: [1] -0.012 | crizotinib 0.277 | [2] 0.029 | [3] 0.033 | duvelisib 0.014 | gandotinib 0.158 | tozasertib -0.009 | [4] 0.012 | doramapimod 0.136 | ispinesib 0.125

ATP13A2 (UniProt Q9NQ11)
inactive: [1] -0.012 | crizotinib -0.214 | [2] 0.031 | [3] 0.008 | duvelisib 0.105 | gandotinib 0.01 | tozasertib -0.006 | [4] 0.018 | doramapimod 0.025
active: ispinesib -0.363

ABHD17A isoform 2 (UniProt Q96GS6)
inactive: [1] -0.027 | crizotinib -0.135 | [2] -0.03 | [3] -0.015 | duvelisib -0.008 | gandotinib -0.283 | tozasertib -0.024 | [4] 0.016 | doramapimod 0.004 | ispinesib -0.129

AGPAT3 isoform 3 (UniProt Q9NRZ7)
inactive: [1] -0.051 | crizotinib -0.04 | [2] 0.125 | [3] -0.074 | duvelisib 0.005 | gandotinib -0.004 | tozasertib -0.002 | [4] 0.023 | doramapimod 0.004 | ispinesib -0.074

ATP1A1 (UniProt P05023)
inactive: [1] 0.032 | crizotinib 0.165 | [2] 0.028 | [3] -0.117 | duvelisib 0.029 | gandotinib -0.049 | tozasertib -0.061 | [4] -0.035 | doramapimod -0.047 | ispinesib 0.106

ADPRHL2 (UniProt Q9NX46)
inactive: [1] 0.052 | crizotinib 0.092 | [2] 0.045 | [3] -0.072 | duvelisib 0.17 | gandotinib 0.07 | tozasertib -0.077 | [4] 0.039 | doramapimod -0.017
active: ispinesib 0.303

APOB (UniProt P04114)
active: ispinesib -0.55
inactive: [1] 0.066 | crizotinib -0.443 | [2] 0.083 | [3] -0.203 | duvelisib 0.003 | gandotinib -0.198 | tozasertib -0.085 | [4] 0.007 | doramapimod -0.288

ACSL4 (UniProt O60488)
UniProt O60488, sequence (O60488 whole entry, looked up): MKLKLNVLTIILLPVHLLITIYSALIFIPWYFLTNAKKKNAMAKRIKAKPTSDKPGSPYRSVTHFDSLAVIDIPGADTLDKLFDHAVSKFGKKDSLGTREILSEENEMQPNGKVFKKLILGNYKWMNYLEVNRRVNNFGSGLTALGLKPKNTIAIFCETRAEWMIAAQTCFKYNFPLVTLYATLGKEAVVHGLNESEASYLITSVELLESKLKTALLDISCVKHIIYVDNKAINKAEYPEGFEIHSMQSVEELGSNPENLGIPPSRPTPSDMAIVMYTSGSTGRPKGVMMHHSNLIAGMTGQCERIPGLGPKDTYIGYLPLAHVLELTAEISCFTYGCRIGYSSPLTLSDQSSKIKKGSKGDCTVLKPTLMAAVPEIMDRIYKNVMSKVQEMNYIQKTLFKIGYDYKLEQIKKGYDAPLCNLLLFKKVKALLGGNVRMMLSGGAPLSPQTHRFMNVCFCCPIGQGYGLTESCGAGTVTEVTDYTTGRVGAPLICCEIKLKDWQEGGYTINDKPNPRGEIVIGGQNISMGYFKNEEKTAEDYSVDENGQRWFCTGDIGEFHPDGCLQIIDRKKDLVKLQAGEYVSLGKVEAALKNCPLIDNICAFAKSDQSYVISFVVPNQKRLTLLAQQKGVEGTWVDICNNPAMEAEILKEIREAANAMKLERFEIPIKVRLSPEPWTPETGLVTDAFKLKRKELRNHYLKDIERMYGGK
active: crizotinib -0.338 | ispinesib -0.311
inactive: [1] 0.02 | [2] 0.07 | [3] 0.099 | duvelisib 0.045 | gandotinib -0.089 | tozasertib 0.032 | [4] 0.151 | doramapimod 0.01

ADK (UniProt P55263)
inactive: [1] 0.144 | crizotinib 0.275 | [2] 0.034 | [3] -0.105 | duvelisib 0.114 | gandotinib 0.276 | tozasertib 0.015 | [4] -0.061 | doramapimod -0.039 | ispinesib 0.112

AIFM2 (UniProt Q9BRQ8)
inactive: [1] 0.039 | crizotinib 0.098 | [2] -0.013 | [3] -0.067 | duvelisib 0.07 | gandotinib 0.022 | tozasertib -0.029 | [4] -0.032 | doramapimod 0.08
active: ispinesib 0.207

ARL6IP4 (UniProt Q66PJ3)
inactive: [1] 0.014 | crizotinib 0.026 | [2] 0.036 | [3] -0.093 | duvelisib 0.039 | gandotinib 0.114 | tozasertib -0.005 | [4] -0.038 | doramapimod 0.013 | ispinesib -0.051

ARAF (UniProt P10398)
inactive: [1] 0.012 | crizotinib -0.093 | [2] 0.059 | [3] 0.112 | duvelisib -0.009 | gandotinib 0.039 | tozasertib -0.074 | [4] 0.081 | doramapimod -0.035 | ispinesib -0.051

ACTR1B (UniProt P42025)
inactive: [1] 0 | crizotinib -0.009 | [2] 0.156 | [3] 0.072 | duvelisib 0.009 | gandotinib -0.167 | tozasertib 0.073 | [4] -0.022 | doramapimod 0 | ispinesib 0.124

BUB1B isoform 3 (UniProt O60566)
inactive: [1] -0.015 | crizotinib -0.108 | [2] 0.013 | [3] 0.083 | duvelisib 0.011 | gandotinib -0.207 | tozasertib 0.119 | [4] 0.057 | doramapimod 0.047 | ispinesib -0.072

BRIP1 (UniProt Q9BX63)
inactive: [1] 0.13 | crizotinib 0.019 | [2] 0.151 | [3] -0.005 | duvelisib 0.042 | gandotinib -0.035 | tozasertib 0.183 | [4] 0.009 | doramapimod -0.088 | ispinesib 0.018

ATAD1 (UniProt Q8NBU5)
UniProt Q8NBU5, sequence (Q8NBU5 whole entry, looked up): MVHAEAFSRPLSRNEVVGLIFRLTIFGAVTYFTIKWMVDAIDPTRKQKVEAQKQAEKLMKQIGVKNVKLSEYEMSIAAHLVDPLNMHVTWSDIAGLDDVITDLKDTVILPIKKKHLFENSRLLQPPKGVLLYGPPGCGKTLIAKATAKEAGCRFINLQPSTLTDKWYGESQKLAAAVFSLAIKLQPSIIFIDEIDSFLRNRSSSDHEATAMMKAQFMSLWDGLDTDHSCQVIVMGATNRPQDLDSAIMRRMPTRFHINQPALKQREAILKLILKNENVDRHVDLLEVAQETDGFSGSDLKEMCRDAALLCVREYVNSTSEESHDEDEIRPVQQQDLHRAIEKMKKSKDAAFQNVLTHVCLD
inactive: [1] 0.004 | crizotinib 0.021 | [2] -0.013 | [3] 0.074 | duvelisib -0.032 | gandotinib 0.144 | tozasertib -0.013 | [4] 0.113 | doramapimod -0.003 | ispinesib -0.063

BRAP (UniProt Q7Z569)
inactive: [1] 0.027 | crizotinib -0.205 | [2] 0.008 | [3] -0.01 | duvelisib -0.046 | gandotinib -0.024 | tozasertib 0.072 | [4] 0.093 | doramapimod 0.081 | ispinesib -0.089

ADH5 (UniProt P11766)
inactive: [1] -0.021 | crizotinib 0.033 | [2] 0.032 | [3] -0.033 | duvelisib -0.002 | gandotinib -0.014 | tozasertib -0.003 | [4] -0.031 | doramapimod -0.033 | ispinesib -0.003

ATP11A (UniProt P98196)
inactive: [1] 0.017 | crizotinib 0.042 | [2] 0.032 | [3] -0.103 | duvelisib -0.025 | gandotinib 0.027 | tozasertib -0.017 | [4] -0.055 | doramapimod 0.018 | ispinesib 0.092

ATP6V1C1 (UniProt P21283)
inactive: [1] -0.05 | crizotinib 0.1 | [2] -0.05 | [3] 0.14 | duvelisib 0.049 | gandotinib 0.033 | tozasertib 0.116 | [4] 0.041 | doramapimod 0.015 | ispinesib 0.122

ATP2A3 isoform 2 (UniProt Q93084)
UniProt Q93084, sequence (Q93084 whole entry, looked up): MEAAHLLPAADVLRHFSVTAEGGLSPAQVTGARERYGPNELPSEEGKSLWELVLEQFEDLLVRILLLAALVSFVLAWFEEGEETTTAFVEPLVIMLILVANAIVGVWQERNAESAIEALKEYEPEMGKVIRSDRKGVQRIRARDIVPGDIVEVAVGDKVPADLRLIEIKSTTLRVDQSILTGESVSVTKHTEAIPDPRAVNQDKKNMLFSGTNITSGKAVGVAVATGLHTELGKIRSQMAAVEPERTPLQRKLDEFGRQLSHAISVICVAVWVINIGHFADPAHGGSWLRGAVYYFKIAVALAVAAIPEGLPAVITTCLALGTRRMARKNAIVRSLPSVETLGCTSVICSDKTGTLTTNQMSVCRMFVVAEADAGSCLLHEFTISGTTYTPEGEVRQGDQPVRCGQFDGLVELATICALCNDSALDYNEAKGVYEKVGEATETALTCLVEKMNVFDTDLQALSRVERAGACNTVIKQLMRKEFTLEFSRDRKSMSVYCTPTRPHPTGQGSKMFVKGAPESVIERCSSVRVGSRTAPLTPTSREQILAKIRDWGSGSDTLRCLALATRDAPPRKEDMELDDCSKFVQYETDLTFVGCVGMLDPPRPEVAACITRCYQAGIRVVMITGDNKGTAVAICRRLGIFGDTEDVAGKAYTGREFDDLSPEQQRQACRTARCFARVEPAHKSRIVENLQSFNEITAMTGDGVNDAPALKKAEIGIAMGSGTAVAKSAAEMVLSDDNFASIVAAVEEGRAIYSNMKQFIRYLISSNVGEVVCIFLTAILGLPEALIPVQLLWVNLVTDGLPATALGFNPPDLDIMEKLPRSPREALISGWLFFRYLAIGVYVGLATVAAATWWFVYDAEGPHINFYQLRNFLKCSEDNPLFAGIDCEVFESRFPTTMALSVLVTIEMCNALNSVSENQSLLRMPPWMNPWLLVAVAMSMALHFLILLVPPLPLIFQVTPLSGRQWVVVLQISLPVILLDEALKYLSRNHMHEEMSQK
inactive: [1] -0.003 | crizotinib 0.084 | [2] -0.048 | [3] -0.022 | duvelisib 0.025 | gandotinib -0.068 | tozasertib -0.036 | [4] -0.025 | doramapimod -0.023 | ispinesib -0.091

B4GALNT1 (UniProt Q00973)
UniProt Q00973, sequence (Q00973 whole entry, looked up): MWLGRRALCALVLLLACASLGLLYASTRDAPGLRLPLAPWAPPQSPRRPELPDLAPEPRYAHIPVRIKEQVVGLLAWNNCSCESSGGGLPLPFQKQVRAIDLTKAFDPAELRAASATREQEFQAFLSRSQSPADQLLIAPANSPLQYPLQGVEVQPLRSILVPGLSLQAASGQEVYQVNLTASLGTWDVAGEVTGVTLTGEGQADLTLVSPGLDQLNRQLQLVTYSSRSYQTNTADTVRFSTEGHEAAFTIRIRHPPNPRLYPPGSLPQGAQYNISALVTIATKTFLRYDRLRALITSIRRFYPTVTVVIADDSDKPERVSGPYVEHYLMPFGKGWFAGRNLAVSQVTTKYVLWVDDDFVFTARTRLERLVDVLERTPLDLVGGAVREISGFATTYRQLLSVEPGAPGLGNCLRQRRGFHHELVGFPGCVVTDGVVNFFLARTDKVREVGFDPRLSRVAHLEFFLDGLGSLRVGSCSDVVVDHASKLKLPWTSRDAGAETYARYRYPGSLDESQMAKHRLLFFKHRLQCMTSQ
inactive: [1] 0.198 | crizotinib 0.014 | [2] -0.003 | [3] -0.019 | duvelisib 0.06 | gandotinib -0.077 | tozasertib -0.003 | [4] 0.12 | doramapimod 0.065 | ispinesib -0.077

ATL2 (UniProt Q8NHH9)
active: ispinesib 0.376
inactive: [1] 0.078 | crizotinib -0.031 | [2] -0.003 | [3] -0.014 | duvelisib 0.052 | gandotinib -0.035 | tozasertib -0.062 | [4] 0.056 | doramapimod -0.018

ADRM1 (UniProt Q16186)
UniProt Q16186, sequence (Q16186 whole entry, looked up): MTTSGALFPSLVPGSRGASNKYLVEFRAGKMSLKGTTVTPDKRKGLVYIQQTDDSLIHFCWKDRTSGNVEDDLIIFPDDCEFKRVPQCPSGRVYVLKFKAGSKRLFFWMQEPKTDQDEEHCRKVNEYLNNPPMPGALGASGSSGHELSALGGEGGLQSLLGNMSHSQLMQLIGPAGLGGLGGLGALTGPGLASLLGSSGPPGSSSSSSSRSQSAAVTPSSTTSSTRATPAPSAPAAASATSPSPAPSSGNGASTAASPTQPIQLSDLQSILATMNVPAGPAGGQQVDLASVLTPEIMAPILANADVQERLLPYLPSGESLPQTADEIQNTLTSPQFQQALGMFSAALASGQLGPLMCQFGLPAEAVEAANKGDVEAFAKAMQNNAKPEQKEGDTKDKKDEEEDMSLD
inactive: [1] 0.006 | crizotinib -0.109 | [2] -0.028 | [3] 0.138 | duvelisib -0.036 | gandotinib -0.056 | tozasertib -0.028 | [4] 0.069 | doramapimod 0.041 | ispinesib -0.05

BCLAF1 (UniProt Q9NYF8)
active: [3] -0.438
inactive: [1] -0.002 | crizotinib -0.06 | [2] 0.089 | duvelisib 0.017 | gandotinib -0.021 | tozasertib 0.012 | [4] -0.01 | doramapimod 0.035 | ispinesib 0.164

ATAD3A isoform 2 (UniProt Q9NVI7)
active: ispinesib -0.348
inactive: [1] 0.003 | crizotinib -0.191 | [2] -0.052 | [3] 0.101 | duvelisib -0.083 | gandotinib 0.032 | tozasertib 0.005 | [4] 0.075 | doramapimod 0.057

AKAP8L (UniProt Q9ULX6)
inactive: [1] -0.036 | crizotinib -0.049 | [2] -0.066 | [3] -0.1 | duvelisib -0.03 | gandotinib -0.007 | tozasertib 0.039 | [4] 0.092 | doramapimod 0.047 | ispinesib -0.102
